Results filed as inconclusive are left out. A number with no mark means an inactive call. Active and inactive are the calls of the source. Calls follow the shape of the dose curve; as a rule, active = well fitted cell-killing curve with a large enough effect in the repeat runs; inconclusive = weak or mixed curves; inactive = no such curve, though single readings can be large or run the other way.
% is scaled to controls: 0 for no effect and ±100 for the full control effect; potency is read from the fitted curve at half-maximal effect.

The nature of this experiment: qHTS assay to identify small molecule agonists of the peroxisome proliferator-activated receptor delta (PPARd) signaling pathway - cell viability counter screen (AID 743211). Also: nearly all actives have a fitted effect of over 55% in size. The note with it: PPARd-bla HEK293H viability, CellTiter-Glo luminescence, 17 h; series mostly up to 62.6 µM; activity change, negative = cytotoxicity: at the top concentration. From the text: U.S. Tox21 Program National Center for Advancing Translational Sciences [NCATS] NIH Chemical Genomics Center [NCGC] U.S. Environmental Protection Agency [EPA] National Institutes of Environmental Health Sciences [NIEHS] National Toxicology Program [NTP] U.S. Food and Drug Administration [FDA] Tox21 Assay Overview: The peroxisome proliferator-activated receptors (PPARs) are lipid-activated transcription factors of the nuclear receptor superfamily with three distinct subtypes namely PPAR alpha, PPAR delta (PPARd) and PPAR gamma. All these subtypes heterodimerizes with Retinoid X receptor (RXR) and have different physiological functions. […] To identify the compounds that activate PPAR-delta signaling, GeneBLAzer PPAR delta UAS-bla HEK293H cell line (Invitrogen, Carlsbad, CA, USA) containing a beta-lactamase reporter gene under the control of an Upstream Activator Sequence (UAS) was used to screen the Tox21 compound library. The cytotoxicity of the Tox21 compound library against the PPARd-bla cell line was tested in parallel by measuring the cell viability using CellTiter-Glo assay (Promega, Madison, WI) in the same wells.
Tox21 Assay Protocol Summary: PPARd-bla cells were dispensed at 3000 cells/6uL/well in 1536-well black wall/clear bottom plates using a Multidrop Combi (Thermo Fisher Scientific, Waltham, MA) dispenser. After the assay plates were incubated at 37 C and 5% CO2 for 5 h, 23 nL of compounds dissolved in DMSO, positive controls or DMSO only was transferred to the assay plate by a Pintool station (Kalypsys, San Diego, CA). The assay plates were incubated at 37C for 17 h. After 1 uL of LiveBLAzerTM B/G FRET substrate was added using a Bioraptr Flying Reagent Dispenser (FRD) workstation (Beckman Coulter, Indianapolis, IN, USA), the plates were incubated at room temperature for 2 h, and fluorescence intensity was measured by an Envision plate reader (PerkinElmer, Shelton, CT). For cell viability readout that measures cytotoxicity, 3 ul/well of CellTiter-Glo reagent was added into the assay plates using a Bioraptr FRD. After 30 min incubation at room temperature, the luminescence intensity in the plates was measured using a ViewLux plate reader (PerkinElmer).
A general note: Quantitative high-throughput screening tests each substance at several concentrations.
Consider `COc1cc2[nH]c(=O)[nH]c(=O)c2cc1OC`, for which the “activity change, negative = cytotoxicity” value is -0.548%.
For `CN1CCN(CCCN2c3ccccc3Sc3ccc(S(=O)(=O)N(C)C)cc32)CC1`, the Potency is 26.6 µM (active).
With `N#C/C(=C1\SCC(c2ccccc2Cl)S1)n1ccnc1` (stereo not given), the “activity change, negative = cytotoxicity” value was -0.229%.
On the same count and under the same terms, the same measure for `Cc1nccn1-c1ccc(Sc2cccc(C3(C(N)=O)CCOCC3)c2)cc1`: -0.583%; for `CC(C)(C)C(=O)C(Oc1ccc(Cl)cc1)n1ccnc1` (stereo not given): -2.52%; for `C[Si]1(C)O[Si](C)(C)O[Si](C)(C)O1`: 6.42%.
On the same count and under the same terms, next, `O=[N+]([O-])c1cccc(S(=O)(=O)NCCNS(=O)(=O)c2cccc([N+](=O)[O-])c2)c1`: 10.4%; `CC(C)C(=O)O`: 3.46%; `CC(=O)Nc1ccc(N)cc1`: 5.1% [at 81.1 µM].
For `Cc1ccccc1N1C(=O)c2cc(S(N)(=O)=O)c(Cl)cc2NC1C` (stereo not given), the “activity change, negative = cytotoxicity” value was -1.77%.
Still for that read-out and setting: next, `CO[C@@]12[C@H](COC(N)=O)C3=C(C(=O)C(C)=C(N)C3=O)N1C[C@@H]1N[C@@H]12`: -17.8%; `O=C(C(=O)c1ccccc1)c1ccccc1`: 3.26%.
As to `CCOc1cc(N)c(Cl)cc1C(=O)NCC1CN(Cc2ccc(F)cc2)CCO1` (stereo not given), the “activity change, negative = cytotoxicity” value was -15.9%.
On the same count and under the same terms, next, `O=C(O)c1snc(Cl)c1Cl`: 4.09%; `CC1(C)O[C@@H]2C[C@H]3[C@@H]4CCC5=CC(=O)C=C[C@]5(C)[C@H]4[C@@H](O)C[C@]3(C)[C@]2(C(=O)CO)O1`: 3.85%; `O=S(=O)(c1ccccc1)c1ccc(Cl)cc1`: -4.3%.
On to `CCCC(=O)O[C@]1(C(=O)COC(=O)CC)CC[C@H]2[C@@H]3CCC4=CC(=O)CC[C@]4(C)[C@H]3[C@@H](O)C[C@@]21C`, for which the “activity change, negative = cytotoxicity” value is 1.78% [at 29.1 µM].
On the same count and under the same terms, the same measure for `Nc1ccc(S(=O)(=O)O)c(N)c1`: 0.228%.
Still for that read-out and setting: the same measure for `O=C(N/N=C/c1ccc([N+](=O)[O-])o1)c1ccc(O)cc1`: -10%.
Consider `C[N+](C)(C)CCOC(N)=O`, for which the “activity change, negative = cytotoxicity” value was 0.163%.
Turning to `CCCCCCCCCCCC[N+](C)(C)CC(=O)[O-]`, the Potency is 15.5 µM (active).
On to `OC(CCCN1CCCCC1)(c1ccccc1)c1ccccc1`, for which the “activity change, negative = cytotoxicity” value is -17.3%.
Take `COc1cc2ncnc(Nc3ccc(F)c(Cl)c3)c2cc1OCCCN1CCOCC1`: the Potency is 29.8 µM (active).
As to `COCc1c(C(C)C)nc(C(C)C)c(/C=C/[C@@H](O)C[C@@H](O)CC(=O)O)c1-c1ccc(F)cc1`, the “activity change, negative = cytotoxicity” value is -21.7%.
Same read-out and setting: the same measure for `Cc1ccc(Nc2nccc(N(C)c3ccc4c(C)n(C)nc4c3)n2)cc1S(N)(=O)=O`: -11.1%.
On the same count and under the same terms, the same measure for `CCCCC(CC)CNCC(CC)CCCC` (stereo not given): 2.24%.
As for `CCC(=O)Oc1ccc(/C(CC)=C(\CC)c2ccc(OC(=O)CC)cc2)cc1`, the Potency is 54.9 µM (active).
As for `Cn1c(=O)c2c(ncn2CC(=O)O)n(C)c1=O`, the “activity change, negative = cytotoxicity” value is 1.37%.
The same measure, in the same setting: the same measure for `CC(=O)OCC(=O)[C@H]1CC[C@H]2[C@@H]3CCC4=CC(=O)CC[C@]4(C)[C@H]3CC[C@]12C`: -2.16%; for `CC(=O)Nc1ccccc1C`: 0.4% [at 81.1 µM].
On to `CC(C)CCCC(=O)O`, for which the “activity change, negative = cytotoxicity” value was 9.63%.
Take `Oc1cc(O)c(Cl)cc1Cl`: the “activity change, negative = cytotoxicity” value is -5.85% [at 81.1 µM].
Consider `CNCCCC1c2ccccc2C=Cc2ccccc21`, for which the Potency was 10.6 µM (active).
`COC(OC)(C(=O)c1ccccc1)c1ccccc1`: the “activity change, negative = cytotoxicity” value was 2.46%.
On to `Nc1c(I)cc(I)c(C(=O)N(CCC(=O)O)c2ccccc2)c1I`, for which the “activity change, negative = cytotoxicity” value was 2.56%.
Still for that read-out and setting: the same measure for `Fc1c(F)c(F)c(Br)c(F)c1F`: 14.2%.
The same measure, in the same setting: the same measure for `O=C1NCCN1`: -3.12%.
Same read-out and setting: next, `O=C(O)c1ccc(CO)o1`: 2.03% [at 81.1 µM]; `COC(=O)c1cc(S(N)(=O)=O)ccc1OC`: 0.109%.
As to `O=Cc1c(Cl)cccc1Cl`, the “activity change, negative = cytotoxicity” value was 6.1% [at 81.1 µM].

The record behind these values is PubChem BioAssay (Tox21).
